Data reported in PubChem BioAssay (NCI).
About 83,000 compounds went through this panel and 20% of them were active in at least one assay; those are over-represented in the sample as a whole.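 In brief: 96-well plates, 48 h treatment, single concentration, percent growth endpoint.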 Unmarked numbers belong to inactive results. The source made the active and inactive calls. Rule for the calls: active = growth percent below 10; inactive = the rest.

Legend:
Test in all cases: NCI-60 one-dose screen, 48 h (100 = growth as untreated, 0 = no growth, -100 = all killed)
Details in all cases: 10 µM unless noted
NCI-H23 lung = system: NCI-H23 lung
NCI-H226 lung = system: NCI-H226 lung
NCI-H322M lung = system: NCI-H322M lung
HOP-62 NSCLC = system: HOP-62 NSCLC
NCI-H460 lung = system: NCI-H460 lung
HOP-92 NSCLC = system: HOP-92 NSCLC
NCI-H522 lung = system: NCI-H522 lung
A549/ATCC NSCLC = system: A549/ATCC NSCLC
786-0 renal = system: 786-0 renal
COLO 205 colon = system: COLO 205 colon
DU-145 prostate = system: DU-145 prostate
K-562 leukemia = system: K-562 leukemia
MALME-3M melanoma = system: MALME-3M melanoma
MDA-MB-231 breast = system: MDA-MB-231 breast
RXF 393 renal = system: RXF 393 renal
SF-268 CNS = system: SF-268 CNS
SF-539 CNS = system: SF-539 CNS
UACC-257 melanoma = system: UACC-257 melanoma
M14 melanoma = system: M14 melanoma
SF-295 CNS = system: SF-295 CNS

ClCCN(CCCl)Cc1ccc(Nc2ccnc3cc(Cl)ccc23)cc1 showed a growth (NCI-H23 lung) of 36.6%, a growth (NCI-H226 lung) of 70.2% and a growth (NCI-H322M lung) of 79%. For the same compound, the growth (HOP-62 NSCLC) was 31.3%, the growth (NCI-H460 lung) was 2.98% (active) and the growth (HOP-92 NSCLC) was -4.98% (active). For the same compound, the growth (NCI-H522 lung) was -34.7% (active), the growth (A549/ATCC NSCLC) was 39.2% and the growth (786-0 renal) was 8.84% (active). For the same compound, the growth (COLO 205 colon) was 50.6%, the growth (DU-145 prostate) was 18.6% and the growth (K-562 leukemia) was 35.6%. For the same compound, the growth (MALME-3M melanoma) was 57.4%, the growth (MDA-MB-231 breast) was 56.3% and the growth (RXF 393 renal) was -59.1% (active). For the same compound, the growth (SF-268 CNS) was 25.3%, the growth (SF-539 CNS) was -20.2% (active) and the growth (UACC-257 melanoma) was 56.2%. For the same compound, the growth (M14 melanoma) was 49.7%.
Compound CC12CC(=O)C3(SC#N)C(CCC4=CC(=O)CCC43C)C1CCC2=O (stereo unspecified) has a growth (NCI-H23 lung) of 99.1%, a growth (NCI-H226 lung) of 94.1% and a growth (NCI-H322M lung) of 96%. It also gave a growth (HOP-62 NSCLC) of 106%, a growth (NCI-H460 lung) of 96.2% and a growth (HOP-92 NSCLC) of 90.7%. The growth (NCI-H522 lung) was -3.58% (active), the growth (A549/ATCC NSCLC) was 107% and the growth (786-0 renal) was 90%. It also gave a growth (COLO 205 colon) of 66%, a growth (DU-145 prostate) of 46.2% and a growth (K-562 leukemia) of 89%. It also gave a growth (MALME-3M melanoma) of 50.2%, a growth (MDA-MB-231 breast) of 100% and a growth (RXF 393 renal) of 56.5%. For the same compound, the growth (SF-268 CNS) was 101%, the growth (UACC-257 melanoma) was 75.9% and the growth (M14 melanoma) was 89%.
C[N+]12CN3CN(CN(C3)C1)C2 gave a growth (NCI-H23 lung) of 94.3%, a growth (NCI-H226 lung) of 103% and a growth (NCI-H322M lung) of 110%. The growth (HOP-62 NSCLC) was 88%, the growth (NCI-H460 lung) was 107% and the growth (HOP-92 NSCLC) was 71%. For the same compound, the growth (NCI-H522 lung) was 94.5%, the growth (A549/ATCC NSCLC) was 98.8% and the growth (786-0 renal) was 104%. For the same compound, the growth (COLO 205 colon) was 99.4%, the growth (DU-145 prostate) was 119% and the growth (K-562 leukemia) was 198%. For the same compound, the growth (MALME-3M melanoma) was 111%, the growth (MDA-MB-231 breast) was 133% and the growth (RXF 393 renal) was 111%. For the same compound, the growth (SF-268 CNS) was 106%, the growth (SF-295 CNS) was 117% and the growth (SF-539 CNS) was 102%. The growth (M14 melanoma) was 103%.
In the case of CC[C@]12C=CCN3CC[C@]4(C(=C(C(=O)OC)C1)Nc1cc(OC)c(OC(C)=O)cc14)[C@@H]32, the growth (NCI-H23 lung) is reported as 20.7%, the growth (NCI-H226 lung) is reported as 34.4% and the growth (NCI-H322M lung) is reported as 39%. For the same compound, the growth (HOP-62 NSCLC) was 20.5%, the growth (NCI-H460 lung) was 8.27% (active) and the growth (HOP-92 NSCLC) was 4.72% (active). The growth (NCI-H522 lung) was -1.97% (active), the growth (A549/ATCC NSCLC) was 16% and the growth (786-0 renal) was 5.06% (active). The growth (COLO 205 colon) was -22.8% (active), the growth (DU-145 prostate) was 24.3% and the growth (K-562 leukemia) was 4.08% (active). It also gave a growth (MALME-3M melanoma) of 112%, a growth (MDA-MB-231 breast) of 19.7% and a growth (RXF 393 renal) of 37.1%. It also gave a growth (SF-268 CNS) of 19.5%, a growth (SF-295 CNS) of 20.4% and a growth (SF-539 CNS) of 11.2%. It also gave a growth (M14 melanoma) of 13.9%.
C[C@]12CC[C@@H]3c4ccc(Oc5nc(N6CC6)nc(N6CC6)n5)cc4CC[C@H]3[C@@H]1CCC2=O showed a growth (NCI-H23 lung) of 31.6%, a growth (NCI-H226 lung) of 48.7% and a growth (NCI-H322M lung) of 44.2%. For the same compound, the growth (HOP-62 NSCLC) was 11.7%, the growth (NCI-H460 lung) was -33.8% (active) and the growth (HOP-92 NSCLC) was 104%. It also gave a growth (NCI-H522 lung) of 31.5%, a growth (A549/ATCC NSCLC) of 24.9% and a growth (786-0 renal) of 32.4%. The growth (COLO 205 colon) was 32.5%, the growth (DU-145 prostate) was 7.1% (active) and the growth (K-562 leukemia) was 18%. For the same compound, the growth (MALME-3M melanoma) was 65.4%, the growth (MDA-MB-231 breast) was 74.5% and the growth (RXF 393 renal) was -6.13% (active). It also gave a growth (SF-268 CNS) of 29.9%, a growth (SF-539 CNS) of 21.6% and a growth (UACC-257 melanoma) of 65.5%. The growth (M14 melanoma) was 44.7%.
Nc1nnnc2nc[nH]c12 was tested, and the growth (NCI-H23 lung) was 31%, the growth (NCI-H226 lung) was -54.1% (active) and the growth (NCI-H322M lung) was 28.1%. The growth (HOP-62 NSCLC) was -11.4% (active), the growth (NCI-H460 lung) was 20.6% and the growth (HOP-92 NSCLC) was 1.91% (active). The growth (NCI-H522 lung) was 14.6%, the growth (A549/ATCC NSCLC) was 34.4% and the growth (786-0 renal) was 0.102% (active). For the same compound, the growth (COLO 205 colon) was 6.07% (active), the growth (DU-145 prostate) was 3.72% (active) and the growth (K-562 leukemia) was 4.73% (active). For the same compound, the growth (MALME-3M melanoma) was 34.8%, the growth (MDA-MB-231 breast) was 14.5% and the growth (RXF 393 renal) was 11.6%. For the same compound, the growth (SF-268 CNS) was 28.6%, the growth (SF-295 CNS) was 0.603% (active) and the growth (SF-539 CNS) was 14.3%. For the same compound, the growth (M14 melanoma) was -35.4% (active).
For O=C1CCC2(O)[C@@H]3Cc4ccc(O)c5c4[C@]2(CCN3Cc2ccoc2)C1O5 (stereo partly specified), the growth (NCI-H23 lung) was 96.7%, the growth (NCI-H226 lung) was 89.4% and the growth (NCI-H322M lung) was 110%. It also gave a growth (HOP-62 NSCLC) of 106%, a growth (NCI-H460 lung) of 103% and a growth (HOP-92 NSCLC) of 100%. For the same compound, the growth (NCI-H522 lung) was 95.4%, the growth (A549/ATCC NSCLC) was 102% and the growth (786-0 renal) was 103%. It also gave a growth (COLO 205 colon) of 105%, a growth (DU-145 prostate) of 106% and a growth (K-562 leukemia) of 93.9%. For the same compound, the growth (MALME-3M melanoma) was 96.7%, the growth (MDA-MB-231 breast) was 106% and the growth (RXF 393 renal) was 116%. The growth (SF-268 CNS) was 108%, the growth (SF-539 CNS) was 97.8% and the growth (UACC-257 melanoma) was 103%. The growth (M14 melanoma) was 100%.
COC[C@@H]1C[C@@]2(C)[C@@H](CC[C@@H]3[C@@H]2CC[C@@]2(C)[C@H]3CC[C@]2(C)O)CC1=O showed a growth (NCI-H23 lung) of 108%, a growth (NCI-H226 lung) of 106% and a growth (NCI-H322M lung) of 105%. For the same compound, the growth (HOP-62 NSCLC) was 107%, the growth (NCI-H460 lung) was 101% and the growth (HOP-92 NSCLC) was 100%. For the same compound, the growth (NCI-H522 lung) was 73.6%, the growth (A549/ATCC NSCLC) was 90.6% and the growth (786-0 renal) was 94.9%. It also gave a growth (COLO 205 colon) of 109%, a growth (DU-145 prostate) of 102% and a growth (K-562 leukemia) of 85.8%. The growth (MALME-3M melanoma) was 96.4%, the growth (MDA-MB-231 breast) was 116% and the growth (RXF 393 renal) was 105%. For the same compound, the growth (SF-268 CNS) was 102%, the growth (SF-539 CNS) was 90.7% and the growth (UACC-257 melanoma) was 83.2%. The growth (M14 melanoma) was 94.5%.
